From PubChem BioAssay
Rows were chosen to be rich in hits. Some 5.8% of all compounds tested hit in one or more screens of this group.
uPA generation = qHTS for Inhibitors of Cell Surface uPA Generation | cell surface uPA generation assay, qHTS | Potency, µM (highest dose often 38.3 µM), for inactives: at the top dose activity change, negative = inhibition, usual class: inhibitors | 0.31% of 330,000 active | AID 540303, 2011; active = well fitted inhibition curve with a large enough effect; inconclusive = small, poorly fitted or top-dose-only effect; inactive = no such curve, though single readings can be large or run the other way; tested in mouse RAW 264.7 cells; note: potency is the fitted concentration of half-maximal effect; % is set by controls: 0 for no effect and ±100 for the full control effect; nearly all actives have a fitted effect of over 55% in size
TRPV1 ag = HTS Assay for Compounds that Act as Agonists of the Vanilloid Receptor 1; activation, % at 8.33 µM; 0.19% of 320,000 active; TRPV1-expressing cells, Fluo-8 calcium influx, agonist mode; AID 540275, 2011; Transient receptor potential cation channel subfamily V member 1 (Homo sapiens), Q8NER1; in the data active = activation above about 80%; inconclusive = between about 30% and that limit; note: 0% is about no effect
Target sequence (Q8NER1 whole entry, looked up): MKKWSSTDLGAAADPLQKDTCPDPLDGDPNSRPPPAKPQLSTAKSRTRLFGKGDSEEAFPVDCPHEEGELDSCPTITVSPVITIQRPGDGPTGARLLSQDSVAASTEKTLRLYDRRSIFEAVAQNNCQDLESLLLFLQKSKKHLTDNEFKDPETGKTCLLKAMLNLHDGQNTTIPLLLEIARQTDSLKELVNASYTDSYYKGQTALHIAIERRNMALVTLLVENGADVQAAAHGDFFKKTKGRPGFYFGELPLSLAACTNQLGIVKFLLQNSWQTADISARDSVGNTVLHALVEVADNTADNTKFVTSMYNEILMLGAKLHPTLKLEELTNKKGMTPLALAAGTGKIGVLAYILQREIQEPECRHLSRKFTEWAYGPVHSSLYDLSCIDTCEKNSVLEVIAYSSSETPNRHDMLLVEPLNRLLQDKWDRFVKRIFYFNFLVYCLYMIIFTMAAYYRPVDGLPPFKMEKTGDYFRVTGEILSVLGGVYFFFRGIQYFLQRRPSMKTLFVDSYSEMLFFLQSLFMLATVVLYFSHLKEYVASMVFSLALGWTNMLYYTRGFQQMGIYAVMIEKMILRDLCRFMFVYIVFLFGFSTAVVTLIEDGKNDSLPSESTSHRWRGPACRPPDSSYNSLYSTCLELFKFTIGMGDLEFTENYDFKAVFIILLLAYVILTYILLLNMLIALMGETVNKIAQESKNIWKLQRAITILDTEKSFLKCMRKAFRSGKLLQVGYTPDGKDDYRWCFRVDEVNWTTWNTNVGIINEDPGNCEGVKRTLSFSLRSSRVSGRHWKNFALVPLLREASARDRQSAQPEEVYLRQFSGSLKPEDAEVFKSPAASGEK
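Cells expressing TRPV1 were dye-loaded with Fluo-8 and read kinetically: 10 s baseline, 3 min after compound (agonist portion), then 2 min after EC20 capsaicin (allosteric enhancer portion). Calcium-bound dye fluorescence at 480/520 nm.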
TRPV1 potentiator = HTS Assay for Compounds that Act as Potentiators of the Vanilloid Receptor 1; Transient receptor potential cation channel subfamily V member 1 (Homo sapiens), Q8NER1; TRPV1-expressing cells, Fluo-8 calcium influx, capsaicin EC20 potentiation; potentiation, % at 8.33 µM; 0.02% of 320,000 active; in the data active = potentiation above about 80%; inconclusive = between about 30% and that limit; note: 0% is about no effect
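Fluo-8 calcium influx in TRPV1-expressing cells, kinetic read (ex 480/em 520 nm). Compound added and read 3 min for agonist activity, followed by capsaicin at EC20 final and 2 min further read for enhancement.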
RORg inh = qHTS for inhibitors of ROR gamma transcriptional activity; Nuclear receptor ROR-gamma (Mus musculus), P51450; 5.4% of 310,000 active; Drosophila S2 Gal4-RORgamma UAS-luciferase reporter, 20 h; Potency, µM (top dose mostly 53.6 µM), for inactives: top-dose activity change, negative = inhibition, actives largely listed as inhibitors; note: potency is the fitted concentration of half-maximal effect; % is set by controls: 0 for no effect and ±100 for the full control effect; nearly all actives have a fitted effect of over 60% in size
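Schneider cells (Drosophila), stable Gal4 DBD–ROR gamma + UAS-luc; 1 hr cmpd preincubation; Cu2+ induction 700 uM final; 20 hr ambient; luminescence.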
Gal4-VP16 FLuc = VP16 counterscreen qHTS for inhibitors of ROR gamma transcriptional activity. Drosophila S2 Gal4-VP16 UAS-luciferase, luminescence, 20 h. Potency, µM (highest dose often 53.6 µM), without a hit: at the highest dose activity, negative = inhibition, hits mostly inhibitors. 3.5% of 310,000 active. AID 2546, 2010;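 note: Gal4-VP16 expression switched on by copper sulfate through the metallothionein promoter; potency is the fitted concentration of half-maximal effect; % is set by controls: 0 for no effect and ±100 for the full control effect; nearly all actives have a fitted effect of over 50% in size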
Starred values were filed as active, the others as inactive; ? = inconclusive; . = no result shown; [ ] = remark or other dose. Unless noted, calls come from the whole dose curve; as a rule, active = well fitted curve in the direction sought with a large enough effect; inconclusive = small, poorly fitted or top-dose-only effect, or another doubt; inactive = no such curve, though single readings can be large; an effect the other way counts as inactive or inconclusive.

SMILES	uPA generation	TRPV1 ag	TRPV1 potentiator	RORg inh	Gal4-VP16 FLuc
Cc1ccc(S(=O)(=O)N2C[C@@H]3CCCC[C@@H]3[C@@H](C)[C@H]2c2cn(Cc3ccccc3)c3ncccc23)cc1	10µM*	.	.	.	.
CCNC(=S)/N=C(\N)Nc1nc(C)c2cc(C)ccc2n1	-2%	7	-2	-2%	-2%
CC(=O)c1ccc(OCc2ccc(Oc3c(Cl)cccc3[N+](=O)[O-])cc2)cc1	-6%	2	4	?	20µM*
COc1cc(OC)cc(C(=O)Nc2ccc(-c3nc4ccccc4o3)cc2)c1	3%	-1	2	7%	3%
O=C(/C=C/c1ccccc1)NC(=S)Nc1ccccc1	-7%	3	-23	?	2µM*
COC(=O)C1=C[C@@H](C(=O)OC)C2C3=C(C(=O)[C@]2(C)NC(=O)c2ccccc2)[C@H](C)n2c(=O)n(-c4ccccc4)c(=O)n2[C@@H]3C1 (stereo partly specified)	.	.	.	-21%	-10%
Cc1sc2ncnc(N3CCCCC3)c2c1C	.	26	-16	1%	-8%
Cc1cc(C(=O)CCl)c(C)n1-c1cccc([N+](=O)[O-])c1	.	0	3	8.9µM*	?
CCOc1ccccc1NC(=S)NC1CC2CCC1C2 (stereo unspecified)	17%	1	-11	2.8µM*	7.1µM*
COc1ccc(C(=O)NC(=S)NNC(=O)c2ccc(NC(C)=O)cc2)cc1Br	-1%	-2	-3	7.9µM*	?
O=C(COC(=O)c1ccc(S(=O)(=O)C(F)F)cc1)NC(=O)NC1CCCCC1	3%	-1	2	.	.
CN1CC(c2ccccc2)Oc2ccccc2C1=S (stereo unspecified)	-3%	.	.	.	.
O=[N+]([O-])c1ccc(Sc2cc[n+]([O-])c3ccccc23)c([N+](=O)[O-])c1	0%	0	10	11µM*	18µM*
O=C1OC2(c3cc(Br)c(O)c(Br)c3Oc3c2cc(Br)c(O)c3Br)c2c(Cl)c(Cl)c(Cl)c(Cl)c21	.	.	.	-31%	-23%
COc1ccc(CNC(=O)C(c2ccncc2)N(C(=O)Cc2cccs2)c2ccccc2)cc1 (stereo unspecified)	0%	-2	4	29%	1%
CCC/C=C(\CCC)C(NS(=O)(=O)c1ccc(-c2ccccc2)cc1)c1ccc(C(=O)OC)cc1 (stereo unspecified)	.	.	.	3%	2%
CN(C)c1ccc(C(C(=O)NC2CCCCC2)N(Cc2ccco2)C(=O)c2snc(C(N)=O)c2N)cc1 (stereo unspecified)	.	6	-4	23%	3%
Cc1ccc(C(=O)Nc2ccc(S(=O)(=O)N3CCOCC3)cc2)cc1Br	-1%	.	.	.	.
CCc1ccc(N2CN(Cc3ccco3)CNC2=S)cc1	-1%	0	24	3.5µM*	?
C=C(C)Cn1c(-c2ccccc2)nc2ccccc21	-3%	18	20	14µM*	?
O=C(CCN1C(=O)S/C(=C\c2ccccc2)C1=O)NCCCn1ccnc1	5%	5	0	21%	4%
C=CCn1c(-c2cccc(OC)c2)n[nH]c1=S	-7%	1	-3	7.1µM*	?
Cc1cc(C(C)(C)C)ccc1NC(=O)CC(C)(C)CC(=O)O	4%	5	20	-11%	-5%
Cc1cccc(NC(=S)NNc2cccc(Cl)c2)c1	-7%	-1	4	2µM*	?
C=C1CCN([C@@H](CC(C)C)C(=O)NCCC(C)C)S(=O)(=O)c2ccccc21	-15%	.	.	.	.
SMILES	uPA generation	TRPV1 ag	TRPV1 potentiator	RORg inh	Gal4-VP16 FLuc
CCC1CCCCN1S(=O)(=O)c1ccc(NC(=O)C2CCN(C(=O)c3ccco3)CC2)cc1 (stereo unspecified)	9%	0	8	9%	7%
CCCCC(=O)NC(c1cccc([N+](=O)[O-])c1)c1c(OC(C)=O)ccc2ccccc12 (stereo unspecified)	-1%	-1	21	36%	?
O=C(c1ccc2nccnc2c1)N1CCCC(N2CCN(c3ccc(F)cc3)CC2)C1 (stereo unspecified)	0%	8	-15	9%	-4%
FC(F)(F)c1ccccc1C1C2=C(Nc3ncnn31)c1ccccc1CCC2 (stereo unspecified)	.	25	-14	-151%	4.5µM*
COc1ccccc1NC(=S)NNC(=O)c1ccncc1	15%	-3	-1	-35%	-3%
O=C(Nc1ccccc1)C(=O)c1c[nH]c2ccccc12	4%	3	2	-3%	-11%
COc1ccccc1N1C(=O)CC(Sc2n[nH]c(-c3cccc(C)c3)n2)C1=O (stereo unspecified)	-1%	2	4	2.8µM*	5µM*
O=C(O)c1ccccc1SCc1cn2ccccc2n1	-1%	5	0	-5%	-9%
O=C(CNc1cccc2ccccc12)N/N=C/C=C/c1ccco1	7%	0	4	13µM*	?
CC1(CC(=O)Nc2ccccc2)NC(=S)N(c2ccccc2)N1 (stereo unspecified)	-3%	3	-9	7.9µM*	1%
NS(=O)(=O)c1ccc(-c2ccc(/C=N/Nc3ccc(C(=O)O)cc3)o2)cc1	0%	-3	18	10µM*	-2%
COCCCNC(=O)c1ccc2c(=O)n(CC3CCCO3)c(=S)[nH]c2c1 (stereo unspecified)	1%	1	-9	-23%	-9%
C=CCNc1nc2c3ccccc3n(C(C)=O)c2s1	-6%	-4	6	-44%	2%
NNC(=S)NC1CCS(=O)(=O)C1 (stereo unspecified)	-10%	-4	26	2.8µM*	4.5µM*
CCCC(=O)Nc1nnc(CC(=O)N2CCCC2)s1	7%	-2	26	1.3µM*	-6%
COc1cccc2c1C(CO)N1C(C#N)C3CC(C(=O)O)C(C1C2)N3C (stereo unspecified)	-87%	-2	2	7.1µM*	10µM*
Nc1nc(=S)c2[nH]c(=S)[nH]c2[nH]1	-8%	.	.	.	.
Cc1cc(C)c(NC(=S)NCC2CCN(C(C)c3ccccc3)C2)c(C)c1 (stereo unspecified)	-5%	1	2	7.9µM*	?
COc1ccc(-c2cn(-c3ccc(C)c(Cl)c3)c(=S)[nH]2)cc1OC	4%	-5	15	?	10µM*
O=C(N/N=C/c1[nH]c2ccccc2c1Cl)c1cccc(Br)c1	0%	4	8	3.2µM*	7.9µM*
O=C(COc1ccccc1)Nc1nnc(-c2ccc(F)cc2)o1	9%	4	4	?	6.3µM*
CO[C@H]1COC(=O)C/C=C\[C@@H](C)COC(=O)[C@@H](C)NC(=O)C/C=C\[C@@H]1C	.	.	.	2%[10 µM]	3%[10 µM]
COc1cc(NCCCC(C)N)c2ncccc2c1 (stereo unspecified)	-21%	-2	4	2.2µM*	?
COc1cc(/C=N/Nc2nncc3ccccc23)cc(OC)c1OC	3%	-3	1	?	11µM*
COc1ccc(O)c(/C=N/NC(=O)c2ccc(CSc3nc(C)cc(C)n3)cc2)c1	-8%	11	19	1.3µM*	2.5µM*
Cc1nnc(N/N=C/c2ccccc2O)n1N	-10%	0	-8	1.3µM*	?
CCNC(=S)NNC(=O)c1ccccn1	-12%	2	-8	8.9µM*	?
COc1cccc(C2=CC(c3ccc(OC)c(OC)c3)NC(=S)N2)c1 (stereo unspecified)	5%	0	21	?	-10%
COc1cccc(NC(=O)CSc2nc3ccsc3c(=O)n2-c2ccc(C(=O)O)cc2)c1	2%	1	-19	13%	-12%
